# Measured values published in ChEMBL document CHEMBL1157539, “Thousands of chemical starting points for antimalarial lead identification” (Nature, 2010).
# How the values were obtained:
# Assay type in all cases: functional
# Plasmodium falciparum [1] = assay: GSK_TCMDC: Inhibition of Plasmodium falciparum 3D7 in whole red blood cells, using parasite LDH activity as an index of growth. Test compounds present at 2uM
# Plasmodium falciparum [2] = assay: GSK_TCMDC: Inhibition of Plasmodium falciparum Dd2 in whole red blood cells, using parasite LDH activity as an index of growth. Test compounds present at 2uM
# HepG2 = assay: GSK_TCMDC: Percent inhibition of human HepG2 cell line. Test compounds present at 10uM.
structure (smiles),measurement,setting,value
C=CCn1c(=N)n(CC(O)c2ccc(Cl)c(Cl)c2)c2ccccc21.Cl (stereo unspecified),Inhibition,Plasmodium falciparum [1],91%
same,Inhibition,Plasmodium falciparum [2],80%
same,Inhibition,HepG2,15%
Cc1cc(N2Cc3ccccc3C2)nc(Nc2cccc(C#N)c2)n1,Inhibition,Plasmodium falciparum [1],100%
same,Inhibition,Plasmodium falciparum [2],97%
same,Inhibition,HepG2,6%
O=[N+]([O-])c1c(O)nc2c(c1O)CCC2,Inhibition,Plasmodium falciparum [1],97%
same,Inhibition,Plasmodium falciparum [2],1%
same,Inhibition,HepG2,9%
CN(C)c1cc(NN=Cc2cc(Cl)ccc2O)nc(N(C)C)n1,Inhibition,Plasmodium falciparum [1],98%
same,Inhibition,Plasmodium falciparum [2],98%
same,Inhibition,HepG2,3%
O=C(Nc1ccc([N+](=O)[O-])cc1)Nc1cc(OCC(F)(F)F)cc(OCC(F)(F)F)c1,Inhibition,Plasmodium falciparum [1],100%
same,Inhibition,Plasmodium falciparum [2],100%
same,Inhibition,HepG2,71%
CC(C)(C)c1ccc(CNC(=O)c2ccc(-c3nc4ccc(Cl)cc4[nH]3)cc2)cc1,Inhibition,Plasmodium falciparum [1],93%
same,Inhibition,Plasmodium falciparum [2],2%
same,Inhibition,HepG2,14%
CN/C(=N\O)NCCN(C)C.Cl,Inhibition,Plasmodium falciparum [1],88%
same,Inhibition,Plasmodium falciparum [2],0%
same,Inhibition,HepG2,0%
CCc1cc2c(Sc3nc4ccccc4[nH]3)ncnc2s1,Inhibition,Plasmodium falciparum [1],97%
same,Inhibition,Plasmodium falciparum [2],98%
same,Inhibition,HepG2,6%
COc1cc2nc(N3CCC(CNC(=O)c4ccc(-c5ccc(C(=O)N(C)C)cc5OCCN(C)C)cc4)CC3)nc(N)c2cc1OC,Inhibition,Plasmodium falciparum [1],95%
same,Inhibition,Plasmodium falciparum [2],0%
same,Inhibition,HepG2,0%
NC1=NC(c2ccccc2)(c2ccccc2)C(=O)N1CCCCc1ccccn1,Inhibition,Plasmodium falciparum [1],94%
same,Inhibition,Plasmodium falciparum [2],56%
same,Inhibition,HepG2,10%
Nc1nc(N)c2c(ccc3c2ccn3CCCC(F)(F)F)n1,Inhibition,Plasmodium falciparum [1],97%
same,Inhibition,Plasmodium falciparum [2],34%
same,Inhibition,HepG2,66%
Cl.O=C(O)CNCC(O)c1ccccc1 (stereo unspecified),Inhibition,Plasmodium falciparum [1],96%
same,Inhibition,Plasmodium falciparum [2],0%
same,Inhibition,HepG2,7%
Cl.NC1=NC(CCc2ccccc2)N(c2ccc(Cl)cc2)C(N)=N1 (stereo unspecified),Inhibition,Plasmodium falciparum [1],94%
same,Inhibition,Plasmodium falciparum [2],20%
same,Inhibition,HepG2,2%
N#Cc1cccc(C(=O)Nc2ccc(-c3nc4ccccc4[nH]3)cc2)c1,Inhibition,Plasmodium falciparum [1],91%
same,Inhibition,Plasmodium falciparum [2],38%
same,Inhibition,HepG2,33%
O=C(/C=C/c1ccc(Cl)c(Cl)c1)NCCCCCN1CCC(NC(=O)Nc2ccc(Cl)c(Cl)c2)CC1,Inhibition,Plasmodium falciparum [1],100%
same,Inhibition,Plasmodium falciparum [2],1%
same,Inhibition,HepG2,23%
COc1ccc(-c2ccc(NC(=O)c3ccc(Cl)cc3)cc2)cc1CN(C)CCO.O=C(O)C(F)(F)F,Inhibition,Plasmodium falciparum [1],92%
same,Inhibition,Plasmodium falciparum [2],43%
same,Inhibition,HepG2,43%
COc1ccc(OC(C)CNC(=O)c2cc([N+](=O)[O-])ccc2-c2ccc(OC)cc2)cc1 (stereo unspecified),Inhibition,Plasmodium falciparum [1],92%
same,Inhibition,Plasmodium falciparum [2],44%
same,Inhibition,HepG2,18%
